Tat transport: inhibitors of E. coli Tat protein transport; 340,000 compounds, 0.036% hits; E. coli MC4100 TorA-mCherry Tat export, fluorescence; inhibition, % at 10 µM;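 active = mean replicate inhibition at least 50% and at least half of replicates individually reaching 50%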;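 also: exported cargo escapes ClpAP degradation while cytoplasmic cargo is degraded and loses fluorescence; 0% = median of neutral control wells and 100% = median of NaSCN control wells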
E coli growth-1: bacterial growth inhibition, counter-screen for AddAB inhibitors; E. coli V3065 growth, OD600 absorbance, 18 h; inhibition, % at 11.9 µM; 330,000 compounds, 0.27% hits;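 active = inhibition above the campaign's mean inhibition across all tested compounds plus 3 SD, cut at about 9.9% in these data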;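 also: uninfected addAB+ strain grown without phage in ampicillin broth; 0% = DMSO wells and 100% = ciprofloxacin 0.95 µg/ml wells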
phage Ecoli inh: E. coli growth loss with phage present | growth absorbance | inhibition, % at 11.9 µM | 360,000 compounds, 0.26% hits | AID 651602; in the data active = inhibition above about 11%
AddAB inh: less growth of phage-infected E. coli with AddAB. inhibition, % at 11.9 µM. 330,000 compounds, 0.29% hits. E. coli expressing H. pylori AddAB, absorbance growth; in the data active = inhibition above about 12%;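 also: 0% = vehicle wells of infected cells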
E coli growth-2: blocks Escherichia coli growth; OD600 absorbance (test concentration not listed); OD600, 23 h; stronger effect = lower value; AID 1053175; 330,000 compounds, 0.21% hits;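 active = OD600 absorbance below the run mean of sample wells minus 3.6 SD, in any replicate, cut at about 0.56 in these data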
RecBCD conf: growth loss of phage-infected V66 E. coli, RecBCD confirmation screen | shares compounds with phage Ecoli inh | 890 compounds, 45% hits | inhibition, % at 11.9 µM | AID 651982 | E. coli V66 + T4 2- phage, growth OD;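 active = mean inhibition over triplicates exceeding the hit threshold derived in the original primary screen, cut at about 11% in these data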
Ecoli viability: counter-screen for RecBCD inhibitors: inhibitors of bacterial viability. inhibition, % at 11.9 µM. E. coli viability, absorbance (OD) growth. shares compounds with phage Ecoli inh. 890 compounds, 29% hits; in the data active = inhibition above about 20%;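 also: E. coli strain V66 grown with compound alone and no phage infection; 0% = bacteria with DMSO vehicle only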
AddAB counter: growth loss of phage-infected AddAB E. coli, RecBCD counter-screen. shares compounds with phage Ecoli inh. E. coli expressing H. pylori AddAB + T4 phage, OD growth; gene 2 mutant T4, recBCD-deleted host. inhibition, % at 11.9 µM. 890 compounds, 45% hits. AID 651984;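 active = mean inhibition above the solvent-only control wells' mean plus 3 SD, cut at about 22% in these data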;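 also: higher means less bacterial growth from phage killing when AddAB is blocked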
An asterisk follows results filed as active; ! = a repeat was not active. Shown are actives, neighbours in structure and some others; about 0.5% of the full set was active somewhere.

COc1ccc(NC(=O)CSc2nnc(Cc3cccn3C)n2-c2ccc(OC)cc2)cc1 was read as Tat transport 4, E coli growth-1 0, phage Ecoli inh 2, AddAB inh 3 and E coli growth-2 0.72.
For COCCN=c1scc(-c2cccs2)n1N=Cc1ccc(O)c(O)c1O the results were E coli growth-2 0.73.
`COc1ccc(C(NC(C)=O)c2cc(Cl)c3cccnc3c2O)cc1` (configuration not stated) gave Tat transport -5, E coli growth-1 20*, phage Ecoli inh 14*, AddAB inh 10, E coli growth-2 0.68, RecBCD conf 6, Ecoli viability 9 and AddAB counter 16.
`O=C1c2ccccc2C(=O)c2c1ccc(O)c2O` gave Tat transport -1, phage Ecoli inh 15*, RecBCD conf 6, Ecoli viability 8 and AddAB counter 6.
For COc1ccc(/C=N/N2CCOCC2)cc1O the results were Tat transport 2, E coli growth-1 -2, phage Ecoli inh 1 and AddAB inh 0.
Screening c1ccc(CSc2ccc(-c3ccccn3)nn2)cc1 returned Tat transport -5, E coli growth-1 8, phage Ecoli inh 11*, AddAB inh 6, E coli growth-2 0.68, RecBCD conf 5, Ecoli viability 7 and AddAB counter 12.
Screening O=C(Oc1c(Br)cc([N+](=O)[O-])cc1Br)c1cccnc1 returned Tat transport 22, E coli growth-1 6, phage Ecoli inh 13*, AddAB inh 10, E coli growth-2 0.48*, RecBCD conf 14*, Ecoli viability 17 and AddAB counter 18.
For CCC(=O)NC(c1ccc(OC)c(OC)c1)c1cc(Cl)c2cccnc2c1O (configuration not stated) the results were Tat transport -5, phage Ecoli inh 15*, E coli growth-2 0.65, RecBCD conf 6, Ecoli viability 9 and AddAB counter 15.
For COc1ccc(C2CC(=O)C=C(c3ccc(F)cc3OCc3ccccc3)C2)cc1OC (configuration not stated) the results were E coli growth-2 0.7.
Screening COc1cc(N(C)C)ccc1C=c1c2ccccc2n2c1cc(-c1ccccc1)[n+]2C returned Tat transport inactive, phage Ecoli inh 28*, RecBCD conf 32*, Ecoli viability 36* and AddAB counter 97*.
CC(=O)NN=C(C)CC(=O)Nc1cccc(C(F)(F)F)c1 was read as E coli growth-2 0.71.
For CCCCNC(=S)Nc1ccc(Cl)cc1 the results were Tat transport -3, E coli growth-1 2, phage Ecoli inh 3, AddAB inh 3 and E coli growth-2 0.65.
For C=C(C)Cn1c(SCC(=O)NN=Cc2c(O)ccc3ccccc23)nc2ccccc2c1=O the results were E coli growth-2 0.72.
FC(F)(F)Sc1ccc(NC(=S)NCc2ccccc2)cc1 was read as Tat transport -13, E coli growth-1 10*, phage Ecoli inh 13*, AddAB inh 11, E coli growth-2 0.6, RecBCD conf 7, Ecoli viability 8 and AddAB counter 13.
CC(NC(=O)Nc1cccc([N+](=O)[O-])c1)(C(F)(F)F)C(F)(F)F was read as Tat transport -11, E coli growth-1 0, phage Ecoli inh 14*, AddAB inh 4, E coli growth-2 0.63, RecBCD conf 7, Ecoli viability 7 and AddAB counter 6.
For O=C(NNc1cc(Cl)ccc1Cl)c1cccs1 the results were Tat transport -9, E coli growth-1 1, phage Ecoli inh 54*, AddAB inh 5, E coli growth-2 0.66, RecBCD conf 1, Ecoli viability 0 and AddAB counter 4.
Screening COc1ccccc1N1CCN(CC(O)=C(C#N)c2nc(-c3ccccc3)cs2)CC1 returned E coli growth-2 0.67.
Screening CC(=O)NC(c1ccc(Cl)cc1)c1ccc2cccnc2c1O (configuration not stated) returned Tat transport -10, phage Ecoli inh 20*, E coli growth-2 0.53, RecBCD conf 12*, Ecoli viability 16 and AddAB counter 18.
For C=CCOC(=O)C1=CC(c2ccc(C(F)(F)F)cc2)C(CCCO)C(OCC)O1 (configuration not stated) the results were E coli growth-2 0.71.
For Cc1c(-n2cc(C(=O)O)c(=O)c3cc(F)c(N4CCCC(O)C4)c(F)c32)c(=O)n(-c2ccccc2)n1C (configuration not stated) the results were Tat transport 6, E coli growth-1 1, phage Ecoli inh 1, AddAB inh 2 and E coli growth-2 0.72.
Screening COC(=O)[C@]1(Cc2ccccc2)NC(c2ccc(-c3ccc(F)cc3)cc2)C2C(=O)N(C)C(=O)C21 (some centres not stated) returned E coli growth-2 0.72.
For c1nc(SSc2ncnc3nc[nH]c23)c2[nH]cnc2n1 the results were Tat transport -20, phage Ecoli inh 24*, RecBCD conf 58*, Ecoli viability 58* and AddAB counter 75*.
Screening Oc1c(Cl)cc(Cl)c2cccnc12 returned Tat transport 5, phage Ecoli inh 43*, E coli growth-2 0.071*, RecBCD conf 55*, Ecoli viability 62* and AddAB counter 51*.
Screening O=C(Cc1ccccc1)NC(Cc1ccc(O)cc1)C(=O)O (configuration not stated) returned E coli growth-2 0.64.
For CN(Cc1ccccc1C#N)S(=O)(=O)c1cccs1 the results were Tat transport 7, E coli growth-1 2, phage Ecoli inh 5, AddAB inh 4 and E coli growth-2 0.7.
For Cc1cc(C)cc(Oc2ccccc2C=NO)c1 the results were E coli growth-2 0.74.
Screening O=[N+]([O-])c1ccc(O)c(C2CCCCC2)c1 returned Tat transport -5, phage Ecoli inh 12*, E coli growth-2 0.19*, RecBCD conf 7, Ecoli viability 12 and AddAB counter 17.
`C[C@@H]1CN(c2c(F)c(F)c3c(=O)c(C(=O)O)cn(C4CC4)c3c2F)C[C@H](C)N1` gave Tat transport 68*, phage Ecoli inh 98*, E coli growth-2 0.067*, RecBCD conf 103*, Ecoli viability 105* and AddAB counter 104*.
For COc1ccc(N(C)S(=O)(=O)c2ccc(Cl)c(C(=O)NNC(=O)c3ccccc3O)c2)cc1 the results were Tat transport -5, phage Ecoli inh 12*, E coli growth-2 0.63, RecBCD conf 4, Ecoli viability 5 and AddAB counter 10.
